Hits are enriched below; roughly 18% of the tested compounds scored in any of these assays.
TDP1 cell CPT = DT40-hTDP1 cell growth loss with CPT; chicken DT40 Tdp1-/-;hTDP1 cells + 20 nM CPT, ATP luminescence, 48 h; Potency, µM (series often up to 46.2 µM), for inactives: top-dose activity change, negative = growth inhibition, actives largely listed as inhibitors; 420,000 tested, 12% active; AID 686979; further: potency means the concentration at half of the fitted maximal effect; nearly all actives have a fitted effect of over 55% in size
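Chicken DT40 Tdp1-/- cells stably complemented with human TDP1 were seeded at 400 cells/well in medium containing 20 nM camptothecin, exposed to pin-transferred compounds, and grown at 37 °C for at least 48 hr. Viability was read as ATP luminescence.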
DT40 TDP1 no CPT = qHTS for Inhibitors of human tyrosyl-DNA phosphodiesterase 1 (TDP1): qHTS in cells in absence of CPT | DT40 Tdp1-/- hTDP1 cells, no CPT, ATP luminescence, 48 h | Potency, µM (highest dose often 46.2 µM), for inactives: at the highest dose activity change, negative = growth inhibition, actives largely listed as inhibitors | 420,000 tested, 15% active | AID 686978, 2013; further: potency means the concentration at half of the fitted maximal effect; nearly all actives have a fitted effect of over 55% in size
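Compound effects on proliferation are scored in DT40 Tdp1-/-;hTDP1 cells in the absence of CPT. ATP levels (CellTiter-Glo luminescence) are recorded after a ≥48 hr, 37 °C incubation.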
IL-1B inflam inh = blocks inflammasome-driven IL-1 beta release; THP-1 LPS/ATP IL-1B secretion, AlphaLISA, 16 h; stronger effect = lower value; activity change, % at 57.5 µM; 360,000 tested, 4.7% active; in the data active means activity change below about -50%; inconclusive means mostly about -30% to -49%
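THP-1 cells pretreated 1 hr with compounds (up to 57.5 uM final), then stimulated with LPS (250 ng/mL final) plus ATP (1.25 mM final); secreted IL-1B measured by AlphaLISA after 16 hr, decreased signal indicating inhibition.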
VP16 counter = inhibits Gal4-VP16 luciferase reporter, ROR gamma counter-screen | Drosophila S2 Gal4-VP16 UAS-luciferase, luminescence, 20 h | Potency, µM (doses to about 53.6 µM), for the others: at the highest dose activity, negative = inhibition, actives largely listed as inhibitors | 310,000 tested, 3.5% active | AID 2546;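 further: Gal4-VP16 expression switched on by copper sulfate through the metallothionein promoter; potency means the concentration at half of the fitted maximal effect; nearly all actives have a fitted effect of over 50% in size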
LDHA inh = LDHA (human) enzyme inhibition | purified LDHA, NADH/diaphorase-resazurin fluorescence; stronger effect = lower value | P00338 | activity change, % (values are at about 110 or 230 µM) | 480,000 tested, 0.15% active; in the data active means activity change below about -30%; inconclusive means mostly about -25% to -30%;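 further: plate controls were DMSO wells for no effect and wells without enzyme for full effect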
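Remaining NADH was detected by diaphorase (0.133 mg/mL) converting 37 µM resazurin to fluorescent resorufin, read at 0 and 20 minutes. The preceding 5-minute room-temperature reaction used 2 nM LDHA, 0.2 mM sodium pyruvate and 0.06 mM NADH at pH 7.4.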
RORgamma inh = blocks mouse ROR gamma transcriptional activity. P51450. Drosophila S2 Gal4-RORgamma UAS-luciferase reporter, 20 h. Potency, µM (top dose mostly 53.6 µM), without a hit: top-dose activity change, negative = inhibition, hits mostly inhibitors. 310,000 tested, 5.4% active. AID 2551; further: potency means the concentration at half of the fitted maximal effect; nearly all actives have a fitted effect of over 60% in size
Target sequence (P51450 whole entry, looked up, the tested form may be a part): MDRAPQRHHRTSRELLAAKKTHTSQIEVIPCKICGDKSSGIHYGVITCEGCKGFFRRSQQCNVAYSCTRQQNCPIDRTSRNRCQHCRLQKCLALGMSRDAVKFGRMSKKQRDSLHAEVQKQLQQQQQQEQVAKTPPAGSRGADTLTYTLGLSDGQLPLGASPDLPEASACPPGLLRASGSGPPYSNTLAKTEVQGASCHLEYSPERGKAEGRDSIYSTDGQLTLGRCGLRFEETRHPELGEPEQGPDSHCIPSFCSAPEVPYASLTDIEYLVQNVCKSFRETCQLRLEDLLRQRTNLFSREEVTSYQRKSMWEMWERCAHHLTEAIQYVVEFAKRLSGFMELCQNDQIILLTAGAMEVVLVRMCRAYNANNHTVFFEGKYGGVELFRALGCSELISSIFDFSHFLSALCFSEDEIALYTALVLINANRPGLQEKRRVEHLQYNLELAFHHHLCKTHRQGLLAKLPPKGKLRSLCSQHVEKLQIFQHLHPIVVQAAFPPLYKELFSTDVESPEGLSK
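ROR gamma transcriptional activity was tracked as Gal4-UAS luciferase output in stably transfected Drosophila Schneider cells, with compound added 1 hr before 700 uM copper sulfate induction and a 20 hr ambient-temperature incubation.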
Active calls of the source: *; u = inconclusive; x = no result given; [ ] = remark or other dose. Unless noted, the call rests on the fitted dose curve; in most records, active means well fitted curve in the direction sought with a large enough effect; inconclusive means small, poorly fitted or top-dose-only effect, or another doubt; inactive means no such curve, though single readings can be large; an effect the other way counts as inactive or inconclusive. Unless noted, on the % scale 0 is the no-effect control and ±100 the full control effect.

SMILES	TDP1 cell CPT	DT40 TDP1 no CPT	IL-1B inflam inh	VP16 counter	LDHA inh	RORgamma inh
COc1ccc(C(=O)Cn2c(=O)oc3cc(S(=O)(=O)N4CCOCC4)ccc32)cc1F	x	x	x	x	-3	x
Clc1ccccc1OCCCCN1CCCC1	-11%	-15%	13	-2%	-16	-16%
O=C(CN1CCCC(c2nc3ccccc3o2)C1)NC(=O)NC1CC1 (stereo unspecified)	x	x	x	x	-6	x
Cc1cccc(CNC(C(=O)O)C(C)C)c1 (stereo unspecified)	x	x	x	x	-7	x
CC(C)Cn1cc(NC(=O)NCc2cccc(Cl)c2)c2ccccc2c1=O	26µM*	u	x	x	9	x
Cn1c(C(=O)N2CCCC(C(=O)NCc3cccs3)C2)cc2sccc21 (stereo unspecified)	u	-29%	0	-11%	-2	38%
OC1(c2cccnc2)CCN(Cc2ccc3c(c2)CN(Cc2cccc(C(F)(F)F)c2)CCO3)CC1	-22%[9.04 µM]	26µM*	x	x	x	x
CCOc1ccc(S(=O)(=O)N2CCN(CC(O)COc3cccc([N+](=O)[O-])c3)CC2)cc1 (stereo unspecified)	15µM*	23µM*	u	5%	0	34%
CCN(CC#N)CC(=O)NC1(C#N)CCCC1	x	x	x	x	0	x
CCN(CC)S(=O)(=O)c1ccc(N2CCCCS2(=O)=O)cc1	-15%	-23%	x	x	-10	x
Cc1ccc2oc(=O)cc(N3CCOCC3)c2c1	x	x	x	x	6	x
Cn1c(SCC(=O)Nc2ccccc2)nc2c([nH]c3ccccc32)c1=O	u	u	25	13µM*	-10	u
O=C(NCCc1c[nH]c2ccccc12)C(=O)NCC(c1cccnc1)N1CCN(c2ccccc2)CC1 (stereo unspecified)	18µM*	16µM*	32	u	-11	u
COc1cc(C(=O)Nc2cccc(-c3nc4cc(C)ccc4o3)c2)cc(OC)c1OC	23µM*	u	-5	-15%	-1	u
Cc1c(O)ccc2c(CN(C)CCOc3ccccc3F)cc(=O)oc12	x	x	x	x	4	x
Cc1cc(CSc2ccccc2)ccc1NC(=O)c1ccc(Cl)c([N+](=O)[O-])c1	u	u	u	-10%	-5	-2%
CC(Oc1ccc(Cl)cc1)C(=O)NCCN1C(=O)S/C(=C\c2cccnc2)C1=O (stereo unspecified)	21µM*	18µM*	-78*	u	3	-25%
CCCCOc1cccc(OCC(=O)Nc2nc3ccccc3[nH]2)c1	21µM*	u	1	u	-3	16µM*
CN(C(=O)Cn1c(=O)c2c(ncn2C2CCCC2)n(Cc2ccccc2)c1=O)C1CCS(=O)(=O)C1 (stereo unspecified)	x	x	x	x	-1	x
CC(C)NC(=O)C1CC(c2c(F)cccc2Cl)=NO1 (stereo unspecified)	x	x	x	x	-1	x
COC(=O)c1c(NC(=O)CC2Nc3cc(C)c(C)cc3NC2=O)sc(C)c1C (stereo unspecified)	21µM*	u	7	-8%	-2	64%
CCCCc1c(-c2ccccc2OC)ncn1CCc1ccccc1	21µM*	u	0	x	0	x
CC1CCc2nc(NC(=O)CN3CCN(Cc4ccc5c(c4)OCO5)CC3)sc2C1 (stereo unspecified)	18µM*	16µM*	u	-22%	1	-53%
CC(C)=CC1C(C(=O)NCC(C)(C)C(N)=O)C1(C)C (stereo unspecified)	x	x	x	x	-6	x
CCOc1ccc(S(=O)(=O)N2CCN(C(=O)c3cc4c(s3)CCCC4)CC2)cc1	16µM*	u	-3	-5%	1	u
SMILES	TDP1 cell CPT	DT40 TDP1 no CPT	IL-1B inflam inh	VP16 counter	LDHA inh	RORgamma inh
CCOc1ccc2nnc(-c3ccc(Br)cc3)n2n1	u	15µM*	11	-11%	-9	u
COc1cccc(C(=O)Nc2cccc3cccnc23)c1	x	x	x	x	11	x
N#Cc1ccc(NC(=O)COc2ccccc2C(=O)Nc2ccccc2)cc1	11µM*	u	x	x	-3	x
COc1ccc(/C=N/Nc2ncnc3sc(C)c(C)c23)cc1	2.9µM*	4.1µM*	-16	4.5µM*	-3	u
CCOc1ccccc1NC(=O)c1cccc(NC(=O)C2CCCC2)c1	u	u	u	-6%	-3	49%
O=C(CSc1nc(C2CC2)nc2ccccc12)N1c2ccccc2Sc2ccc(C(F)(F)F)cc21	8.2µM*	23µM*	u	5%[0.365 µM]	7	-7%
CCNC(=S)Nc1cccc([N+](=O)[O-])c1	x	x	x	-1%	x	-1%
O=C(Nc1nc2c(s1)CCCC2)c1cc2n(n1)C(C(F)(F)F)CC(C1CC1)N2 (stereo unspecified)	-25%	u	-60*	1%	-6	22%
CCOc1ccc(C(=O)N(Cc2cccc(Cl)c2)c2ccccn2)cc1	x	x	x	x	1	x
O=C(CCCCCn1c(=S)[nH]c2cc3c(cc2c1=O)OCO3)N1CCN(C2CCCCC2)CC1	u	u	-74*	u	1	u
CCN(Cc1ccccc1)S(=O)(=O)c1ccc(C(=O)N(CCCN(C)C)c2nc3c(F)cccc3s2)cc1	u	u	-77*	u	0	u
COC(=O)c1ccc(CNC(=O)c2cccc(OC)c2)cc1	x	x	x	x	-2	x
FC(F)(F)c1nc(NCc2ccccc2)c2nnn(Cc3ccccc3)c2n1	u	u	4	-27%	-2	8.9µM*
COCCCNC(=S)N1CCN(c2nc(-c3ccc(F)cc3)cs2)CC1	u	u	u	u	0	3%
CCOc1cc(CNC2CCCC2)cc(Cl)c1OCc1ccc(F)cc1	15µM*	23µM*	-80*	-86%	-8	0%
CCNC(=S)Nc1cccc(S(=O)(=O)Nc2ccccc2OC)c1	u	23µM*	11	u	-11	u
O=C(Nc1ccc(F)c(Cl)c1)C1Cc2ccccc2CN1S(=O)(=O)c1ccc(F)cc1 (stereo unspecified)	u	u	x	x	-3	x
CC(=O)N1N=C(c2ccc(F)cc2)CC1c1ccc2nccnc2c1 (stereo unspecified)	x	x	x	x	2	x
COc1ccc(NS(=O)(=O)c2cccc(C(=O)NC3CCN(Cc4ccccc4)CC3)c2)cc1	15µM*	u	-70*	-10%	1	-24%
Cc1cc(C)cc(C(=O)Nc2ccc3oc(C)nc3c2)c1	x	x	x	x	6	x
COc1ccc(-c2oc(=O)c3cc(OC)c(OC)cc3c2/C=C/c2ccc(F)cc2)cc1	-8%	u	5	x	2	x

Compound activity (PubChem)
